rCAG RNA binder – molecules binding r(CAG) RNA repeats; r(CAG) RNA repeat, TO-PRO-1 dye displacement fluorescence; inhibition, % at 3 µM; 1.3% of 370,000 active; AID 651821;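 active means inhibition above the plate cutoff, the mean of all test compounds on that plate plus 3 SD, cut at about 35% in these data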;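 further: 0% = DMSO alone and 100% = 100 µM mitoxantrone as full dye displacement; higher means more dye released from RNA so lower well fluorescence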
MBD2 inh – MBD2-methylated oligo binding inhibition; inhibition, % at 4.4 µM; TR-FRET, MBD2 binding to methylated oligonucleotide; 0.31% of 370,000 active; in the data active means inhibition above about 13%
Target sequence (Q9UBB5 whole entry, looked up): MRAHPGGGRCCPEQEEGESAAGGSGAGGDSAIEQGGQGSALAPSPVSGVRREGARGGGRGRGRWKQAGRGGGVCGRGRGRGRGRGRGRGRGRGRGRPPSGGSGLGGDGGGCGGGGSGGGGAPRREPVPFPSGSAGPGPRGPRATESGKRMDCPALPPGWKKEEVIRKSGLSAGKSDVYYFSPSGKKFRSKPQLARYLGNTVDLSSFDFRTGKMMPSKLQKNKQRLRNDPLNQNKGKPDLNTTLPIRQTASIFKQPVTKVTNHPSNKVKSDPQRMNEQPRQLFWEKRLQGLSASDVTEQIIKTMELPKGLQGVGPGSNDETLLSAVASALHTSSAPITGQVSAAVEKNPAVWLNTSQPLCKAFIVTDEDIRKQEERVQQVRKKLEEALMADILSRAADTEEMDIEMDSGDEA
DNMT1 block – DNMT1 (human) enzyme inhibition; 0.83% of 360,000 active; inhibition (reported as % activation of signal), % at 10 µM; DNMT1 molecular beacon, Hinp1I cleavage, fluorescence; P26358; AID 588458; in the data active means inhibition above about 50%
LEDGF integ inh – blocks HIV-1 LEDGF/p75-dependent DNA integration; TR-FRET IN-LEDGF/p75 DNA integration, Eu/Cy5; inhibition, % at 3.7 µM; 0.64% of 370,000 active; AID 743269;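 active means inhibition above the screen-wide mean plus 3 SD, cut at about 13% in these data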;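 further: signal is the Cy5 over europium emission ratio at 671 and 618 nm; 0% = plate median of compound wells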
UHRF1 binding – UHRF1 methyl-DNA binding inhibition; UHRF1 binding to methylated oligo, TR-FRET; inhibition, % at 4.4 µM; 0.75% of 370,000 active; AID 687016; in the data active means inhibition above about 21%;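 further: UHRF1 SRA domain binding a hemimethylated CpG hairpin DNA probe; 0% = median of test compound wells and 100% = reference inhibitor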
PG9 Ab binder – binds the HIV-1 gp120 antibody PG9; TR-FRET gp120-PG9 antibody binding; inhibition, % at 6.7 µM; 0.43% of 360,000 active; AID 624416; in the data active means inhibition above about 8.5%
IN multimer up – HIV-1 integrase multimerization activation, counter-screen; shares compounds with LEDGF integ inh; TR-FRET HIV-1 integrase multimerization, biochemical; activation, % at 7.7 µM; 17% of 2,000 active; AID 1053131; in the data active means activation above about 8.9%
TRFRET interf – optically interferes with TR-FRET readout in LEDGF counter-screen | shares compounds with LEDGF integ inh | TR-FRET optical interference counterscreen, HIV-1 IN multimerization | inhibition, % at 7.7 µM | 2,000 tested, under 10 active;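 active means inhibition above the mean over all tested compounds plus 3 SD, which no compound reached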;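 further: 0% = integrase with antibodies and DMSO and 100% = antibodies without integrase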
LEDGF integ conf – confirmation of HIV-1 LEDGF/p75-dependent integration inhibitors | shares compounds with LEDGF integ inh | TR-FRET LEDGF/p75-dependent HIV-1 integration, biochemical | inhibition, % at 3.7 µM | 36% of 2,000 active; in the data active means inhibition above about 14%
Numbers without * were called inactive; nt = no result given. Shown are actives, neighbours in structure and some others; about 3.5% of the full set was active somewhere.

SMILES	rCAG RNA binder	MBD2 inh	DNMT1 block	LEDGF integ inh	UHRF1 binding	PG9 Ab binder	IN multimer up	TRFRET interf	LEDGF integ conf
O=C(/C=C/c1ccc(O)cc1)c1ccc(NC2=C(N3CCCCC3)C(=O)c3ccccc3C2=O)cc1	18	-5	-2	15*	9	-1	4	-13	30*
CCCc1ccc2ccc3ccccc3c2n1	3	-2	12	4	-2	0	nt	nt	nt
CC(=O)c1ccc2c(c1)C1C=CCC1C(C(=O)O)N2 (configuration not stated)	96*	104*	91*	90*	93*	2	53*	-187	77*
Cc1ccc(-n2c(SCC(=O)N/N=C/c3ccccc3OCC(=O)O)nc3ccccc3c2=O)cc1	23	-2	-5	68*	-2	0	0	-1	3
Cc1cc(C(=O)Nc2ccc(S(=O)(=O)Nc3onc(C)c3C)cc2)c(C)o1	11	3	1	3	5	-3	nt	nt	nt
CN1CCN(C(c2ccc(Br)cc2)c2cc(Cl)c3cccnc3c2O)CC1 (configuration not stated)	9	0	-8	40*	-12	0	-3	15	2
CC1(C)Cc2c(c(-c3ccco3)[nH]c(=O)c2C#N)CS1	20	-1	17	18*	15	-1	-1	5	23*
Cc1ccccc1NC(=O)c1sc2nc3c(c(-c4ccco4)c2c1N)CCC3	21	5	-8	46*	14	5	1	-7	1
O=C(COC(=O)c1sc2ccccc2c1Cl)NCC1CCCCC1	0	2	14	16*	-1	-1	-1	3	1
COc1ccc(CN2C(=O)c3cccnc3C2Nc2cc(Cl)ccc2OC)cc1 (configuration not stated)	2	-8	-24	15*	0	-2	-1	7	23*
CC(=O)NC(c1ccco1)c1cc(Cl)c2ccc(Cl)nc2c1O (configuration not stated)	2	-4	-4	44*	-6	-1	1	-6	6
C[C@@H](c1ccccc1)N1C[C@@H](COCc2ccccc2)Oc2cc(N3CC[C@@H](N(C)C)C3)ccc2S1(=O)=O	8	4	nt	-10	-1	-1	nt	nt	nt
COc1ccc(C(C)(O)c2nc(-c3ccccc3OC)cs2)cc1 (configuration not stated)	0	7	-4	1	-1	-1	nt	nt	nt
O=C1NC(=S)SC1=Cc1ccc2c(c1)OCO2	1	2	5	-1	0	1	nt	nt	nt
COc1cc2c(cc1[N+](=O)[O-])-c1ccc([N+](=O)[O-])cc1C2=NNC(N)=S	nt	nt	-5	nt	nt	nt	nt	nt	nt
FC(F)(F)c1ccccc1Cc1c(-c2cccc(Cl)c2)nc2c3ccccc3ccn12	5	-7	nt	6	1	-1	nt	nt	nt
Cc1noc(C)c1NC(=O)N(C)C[C@@H]1Oc2ncc(Br)cc2C(=O)N([C@@H](C)CO)C[C@H]1C	2	10	4	-5	5	-1	nt	nt	nt
COc1ccc(S(=O)(=O)NCc2ccncc2)cc1OC	2	-5	0	1	-3	-2	nt	nt	nt
O=C1C(Nc2cccc(O)c2)=C(N2CCCCC2)C(=O)c2ccccc21	-9	-6	14	20*	13	0	-1	4	37*
O=C(C(=Cc1ccccc1)CN1CCCCC1)c1ccccc1	-1	-1	7	19*	3	-1	1	-4	2
Cc1ccc(-c2csc(NS(=O)(=O)c3cccc(F)c3)n2)o1	71*	3	24	16*	11	-3	9.0*	-45	15*
CNC(=O)c1ccc(Nc2nc(-c3ccccc3)nc3ccccc23)cc1	15	-2	3	-4	3	2	nt	nt	nt
